Experimental findings from PubChem BioAssay are described below.

Values joined by “and” are separate entries in the source; they are usually repeats but may differ in a detail not shown here. Equal values may be shown once. A number with no mark means an inactive call. Active and inactive are the calls of the source. Cut-off read from the data, not from the text of the source, unless noted: active = inhibition above about 28%; inactive = the rest.

Test [1] is described as follows: StAR promoter reporter inhibitors, counter-screen for LRH-1 inverse agonist project, cell-based, luminescence, high throughput (AID 651611). To be noted: StAR promoter luciferase reporter counterscreen, at 3.6 µM, stronger effect = higher value.
The target in test [2] is Nuclear receptor subfamily 5 group A member 2 (Homo sapiens) (UniProt O00482). The test is described as follows: NR5A2 activity suppression in reporter cells – cell-based, luminescence, confirmation (AID 651613; in the data active = inhibition above about 42%;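 note: HEK293T cells co-transfected with LRH-1 and StAR promoter luciferase reporter; 0% = vehicle wells and 100% = parental cells lacking receptor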). To be noted: cell-based LRH-1 luciferase reporter, inverse agonism; at 3.6 µM; stronger effect = higher value. In general terms: In a reporter assay the amount or activity of a reporter protein is the signal.
Sequence of Nuclear receptor subfamily 5 group A member 2 (Homo sapiens) (O00482 whole entry, looked up): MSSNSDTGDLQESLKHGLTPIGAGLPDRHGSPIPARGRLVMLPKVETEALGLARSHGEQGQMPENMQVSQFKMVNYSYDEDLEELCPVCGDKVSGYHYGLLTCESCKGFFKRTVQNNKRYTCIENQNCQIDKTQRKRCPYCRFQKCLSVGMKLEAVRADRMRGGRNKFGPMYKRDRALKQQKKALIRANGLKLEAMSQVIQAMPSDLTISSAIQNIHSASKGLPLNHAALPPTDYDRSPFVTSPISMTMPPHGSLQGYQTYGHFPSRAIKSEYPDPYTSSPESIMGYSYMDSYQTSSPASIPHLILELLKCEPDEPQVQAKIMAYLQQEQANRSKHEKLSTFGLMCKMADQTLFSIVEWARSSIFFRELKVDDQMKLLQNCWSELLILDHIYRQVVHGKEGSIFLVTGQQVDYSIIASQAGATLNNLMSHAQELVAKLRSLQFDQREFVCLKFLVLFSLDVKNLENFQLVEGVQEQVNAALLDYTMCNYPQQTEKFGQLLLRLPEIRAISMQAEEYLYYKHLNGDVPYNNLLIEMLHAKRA

Test [3] concerns the target Steroidogenic factor 1 (Homo sapiens) (UniProt Q13285). The test is described as follows: inverse agonism at SF1 nuclear receptor – cell-based, luminescence, high throughput, counter-screen for LRH-1 inverse agonist project (AID 651614; in the data active = inhibition above about 44%;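 note: cells cotransfected with StAR promoter reporter and SF1 expression vector; 0% = vehicle on cells with receptor and 100% = vehicle on cells lacking receptor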). To be noted: cell-based SF1 luciferase reporter, at 3.6 µM, stronger effect = higher value. On the technique in general: Counterscreens check selectivity or assay interference.

Test [4] in a line: compounds suppressing VP16-driven luciferase signal – cell-based, luminescence, high throughput, counter-screen for LRH-1 inverse agonist project (AID 651615; in the data active = inhibition above about 33%). To be noted: Gal4-VP16 luciferase reporter cells, at 3.6 µM, stronger effect = higher value.

Sequence of Steroidogenic factor 1 (Homo sapiens) (Q13285 whole entry, looked up): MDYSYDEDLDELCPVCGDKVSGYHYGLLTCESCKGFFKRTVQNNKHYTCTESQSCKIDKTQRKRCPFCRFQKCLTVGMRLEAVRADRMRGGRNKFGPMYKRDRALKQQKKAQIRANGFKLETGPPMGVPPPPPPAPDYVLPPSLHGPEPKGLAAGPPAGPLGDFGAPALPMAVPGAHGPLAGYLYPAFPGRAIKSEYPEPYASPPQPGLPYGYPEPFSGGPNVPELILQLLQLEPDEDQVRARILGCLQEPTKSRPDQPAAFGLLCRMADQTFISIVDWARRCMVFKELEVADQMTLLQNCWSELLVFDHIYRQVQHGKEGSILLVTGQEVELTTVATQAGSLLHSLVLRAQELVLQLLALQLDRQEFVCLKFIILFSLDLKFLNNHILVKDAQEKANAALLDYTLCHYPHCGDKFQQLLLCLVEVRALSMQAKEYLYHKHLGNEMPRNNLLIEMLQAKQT

One may read the inhibition as the change of the read-out against control, counted positive when it falls. As to `COc1ccc(C[C@@H]2OC3(C=CC(=O)C=C3)O[C@H]2Cc2ccc(OC)cc2)cc1`, the inhibition was 37.5% (active) in test [1], 68.4% (active) in test [2], 66% (active) in test [3] and 70.6% (active) in test [4].
In the case of `CCN(CC)S(=O)(=O)c1cccc(NC(=O)CNc2cccc(S(=O)(=O)N3CCCC3)c2)c1`, the inhibition in test [1] was 26.7%; in test [2], 64.4% (active); in test [3], 59.8% (active); in test [4], 49.5% (active).
In the same order, the values of `CCN1C(=O)c2cccc3c(N)ccc1c23` are 33.4% (active), 58.6% (active), 46% (active) and -37.8%.
For `CC(=O)Nc1cc(-c2ccc(S(C)(=O)=O)cc2)cn2c(-c3ccc(F)cc3)cnc12`, in that order: 17.4%, 53.4% (active), 33.3% and -7.42%.
As for `CC(=O)c1ccc(-c2c(C)cc3oc(=O)cc(-c4ccccc4)c3c2C)cc1`, the inhibition in test [1] is -6.71%; in test [2], 57% (active); in test [3], 52.6% (active); in test [4], -3.38%.
For the compound `CC(=O)N1CCN(c2ccc(NCc3ccc(C)cc3)cc2)CC1`, the inhibition was 1.04% in test [1], 34.2% in test [2], 33.7% in test [3] and 1.11% in test [4].
In the same order, the values of `CC(C)c1cc(NC(=O)CCl)on1` are 35.2% (active), 47.4% (active), 51.9% (active) and -11.4%.
Take `COC(=O)c1ccc(NC(=O)CN2CCN(S(=O)(=O)c3cc(Cl)ccc3OC)CC2)cc1`: the inhibition was 9.56% in test [1], 60.3% (active) in test [2], 57.5% (active) in test [3] and 7.76% in test [4].
For `CCCc1cc(NCCOCCO)n2c(nc3ccccc32)c1C#N`, in that order: 4.93%, 45.1% (active), 36.6% and -14.6%.
As for `CCn1c2ccccc2c2cc(C3C(C#N)=C(N)Oc4n[nH]c(COC)c43)ccc21` (centres undefined), the inhibition was 44.9% (active) in test [1], 50.8% (active) in test [2], 51.7% (active) in test [3] and 14.3% in test [4].
Regarding `O=C(Nc1cccc([N+](=O)[O-])c1)c1ccc([N+](=O)[O-])o1`, the inhibition in test [1] was 24%; in test [2], 64.7% (active); in test [3], 70.5% (active); in test [4], -20.3%.
Take `CCN(CC)S(=O)(=O)c1cc(NC(=O)CCCOc2ccc(C(C)=O)cc2)ccc1C`: the inhibition was 2.6% in test [1], 42.6% (active) in test [2], 19.8% in test [3] and 21.1% in test [4].
For `Cc1ccccc1NC(=S)NCc1ccc2[nH]c3c(c2c1)CCCC3`, in that order: -0.36%, 17.9%, 28.9% and 9.36%.
For `CC(=O)Oc1ccc(-c2ccc(C(=O)Nc3cccc(S(=O)(=O)N4CCOCC4)c3)cc2)cc1`, the inhibition in test [1] is 25.5%; in test [2] it was 35.1%; in test [3], 52.1% (active); in test [4], 59.4% (active).
Regarding `COc1ccc(NC(=O)CSc2ncnc3[nH]ncc23)cc1`, the inhibition was 7.25% in test [1], 60.5% (active) in test [2], 54.4% (active) in test [3] and -6.96% in test [4].
For `CCc1ccccc1NC(=O)CSc1nnc([C@@H](NC(=O)OC(C)(C)C)C(C)C)o1`, the inhibition is 5.95% in test [1], 45.9% (active) in test [2], 45.9% (active) in test [3] and 0.4% in test [4].
`O=C(Cn1cnc2c(nnn2-c2ccccc2)c1=O)NCC1CCCO1` (centres undefined): the inhibition was -2.93% in test [1], 16.6% in test [2], -2.18% in test [3] and 7.48% in test [4].
Regarding `O=C(c1ccc([N+](=O)[O-])s1)N1CCN(c2ncccn2)CC1`, the inhibition was 1.48% in test [1], 30.8% in test [2], 41.5% in test [3] and 4.85% in test [4].
Turning to `COc1ccc(C(=O)C(C)Oc2cccc(NC(=O)c3cccc([N+](=O)[O-])c3)c2)cc1` (centres undefined), the inhibition in test [1] was 1.27%; in test [2], 35.4%; in test [3], 44.1% (active); in test [4] it was -5.28%.
In the case of `Nc1nc(-c2ccccc2)[nH]c(=O)c1N=O`, the inhibition in test [1] was 18.9%; in test [2] it was 54% (active); in test [3], 49.4% (active); in test [4] it was -10.9%.
On to `Cc1ccc(NC(=O)CNNC(=O)c2cccc([N+](=O)[O-])c2)cc1[N+](=O)[O-]`, for which the inhibition was 2.1% in test [1], 34.6% in test [2], 31.3% in test [3] and -5.02% in test [4].
With `C[n+]1c2cc(N)ccc2cc2ccc(N)cc21`, the inhibition in test [1] is 34.8% (active) and 28.5% (active); in test [2], 109% (active) and 105% (active); in test [3], 79.5% (active) and 66.7% (active); in test [4], 95.3% (active) and 92.1% (active).
As to `S=C(Nc1cccnc1)Nc1cccc2cnccc12`, the inhibition in test [1] was 9.29%; in test [2], 17.3%; in test [3] it was 26.2%; in test [4], 17%.
With `Cc1c(C(=O)N(Cc2ccc(F)cc2)C2CCS(=O)(=O)C2)oc2ccccc12` (centres undefined), the inhibition in test [1] was 36.8% (active); in test [2] it was 8.94%; in test [3], 31.4%; in test [4], -5.18%.
With `COc1ccc(S(=O)(=O)N2CCCN(CC(=O)Nc3ccc(OC)c(Cl)c3)CC2)cc1`, the inhibition was 17.7% in test [1], 65.8% (active) in test [2], 57.7% (active) in test [3] and -5.36% in test [4].
Take `O=C(NCc1cccc(C(F)(F)F)c1)c1cc(-c2ccccc2)nn1CC1CC(c2cccnc2)=NO1` (centres undefined): the inhibition was 13% in test [1], 36.4% in test [2], 32.1% in test [3] and 6.07% in test [4].
Take `Cc1cc(C)n(-c2nc(Nc3ccccc3C(F)(F)F)nc(-n3nc(C)cc3C)n2)n1`: the inhibition in test [1] is 20.8%; in test [2] it was 21.6%; in test [3] it was 24.5%; in test [4], -0.49%.
With `Cc1cc(=O)oc2c(C)c(OCC(=O)NC3CC(C)(C)NC(C)(C)C3)ccc12`, the inhibition in test [1] is -1.6%; in test [2] it was 48% (active); in test [3], 55% (active); in test [4], -11.2%.
For `COc1ccc(S(=O)(=O)N2CCN(CC(=O)Nc3ccc(C)c(F)c3)CC2)cc1`, the inhibition in test [1] is 17.5%; in test [2] it was 58.6% (active); in test [3] it was 51.9% (active); in test [4], -4.75%.
`COc1ccccc1Nc1nc(NCCCCO)nc(N2CCCC2)n1`: the inhibition in test [1] was 10.5%; in test [2], 30.2%; in test [3] it was 38.3%; in test [4], 5.34%.
With `COC(=O)CNc1nc(-c2cccnc2)nc2ccccc12`, the inhibition in test [1] was 16.8%; in test [2], 44.6% (active); in test [3], 42.2%; in test [4] it was -0.85%.
With `Cc1ccc(N2CC(C(=O)Nc3nc4ccc(S(C)(=O)=O)cc4s3)CC2=O)cc1C` (centres undefined), the inhibition was 11.2% in test [1], 44.6% (active) in test [2], 34.7% in test [3] and -2.05% in test [4].
For `O=C(Nc1nnc(C2=COCCO2)o1)c1ccc([N+](=O)[O-])s1`, in that order: 18.6%, 49.4% (active), 40.3% and -6.2%.
Consider `O=c1c2ccccc2c(C=Nc2ccccc2O)c(O)n1-c1nccs1`, for which the inhibition in test [1] is 5.33%; in test [2], 46.1% (active); in test [3] it was 35.1%; in test [4] it was -7.97%.
With `COc1ccc(OC)c(NC(=S)NCc2cccnc2)c1`, the inhibition in test [1] was 1.82%; in test [2], 35.9%; in test [3] it was 33.3%; in test [4], 0.37%.
In the same order, the values of `COc1ccc(NC(=O)CSc2ncnc3c2cnn3Cc2ccccc2)cc1` are 16.1%, 49.6% (active), 62.2% (active) and 2.38%.
Consider `COc1cc2c3c(cccc3c1)C(=O)N(CCN1CCCC1)C2=O`, for which the inhibition in test [1] was 12.7%; in test [2], 72.8% (active); in test [3] it was 49.7% (active); in test [4] it was 70.9% (active).
On to `COc1ccc(-c2nnnn2-c2ccccc2OC)cc1`, for which the inhibition in test [1] is 8.71%; in test [2], 53.8% (active); in test [3], 54.3% (active); in test [4] it was 0.37%.
In the same order, the values of `Nc1cccc2nc3ccccc3cc12` are 21.7%, 104% (active), 55.1% (active) and 92.2% (active).
In the same order, the values of `COc1ccc(/C=N/NC(=O)c2cc(-c3ccc(C)cc3C)nc3ccccc23)cc1COC(C)=O` are 1.71%, 52.8% (active), 50.6% (active) and -17.4%.
`O=C(NNc1c(F)c(F)cc(F)c1F)C1CCN(S(=O)(=O)c2ccccc2F)CC1`: the inhibition in test [1] is -3.09%; in test [2] it was 8.61%; in test [3], 22.4%; in test [4], 4.32%.
`CCOc1ccc(CCNC(=O)COC(=O)c2nc3nc(C)cc(C)n3n2)cc1OCC`: the inhibition in test [1] is 9.65%; in test [2], 48.8% (active); in test [3], 38.2%; in test [4], -0.98%.
With `O=C(C[n+]1ccc(Cc2ccccc2)cc1)Nc1ccc([N+](=O)[O-])cc1Cl`, the inhibition in test [1] is 5.98%; in test [2] it was 54.7% (active); in test [3], 45.6% (active); in test [4] it was 5.52%.
For the compound `COc1cccc(C(NC(C)=O)c2ccc3cccnc3c2O)c1` (centres undefined), the inhibition in test [1] is 74.9% (active); in test [2] it was 89.8% (active); in test [3] it was 76.5% (active); in test [4], 76.3% (active).
Regarding `CCOc1ccc(C(C)=O)cc1COC(=O)c1cc([N+](=O)[O-])ccc1N1CCOCC1`, the inhibition in test [1] is 15.1%; in test [2], 58.2% (active); in test [3], 55.5% (active); in test [4], 7.41%.
On to `Cn1c(=O)n(C)c2cc(NC(=O)CCl)ccc21`, for which the inhibition in test [1] was 60.5% (active); in test [2], 73.4% (active); in test [3] it was 61.5% (active); in test [4], -101%.
`COc1ccc(S(=O)(=O)N2CCOCC2)cc1N=Nc1sc(N)nc1-c1ccccc1`: the inhibition is 36.4% (active) in test [1], 60.7% (active) in test [2], 66.3% (active) in test [3] and -3.07% in test [4].
For `O=C(CCl)Nc1ccc(N2CCCCCC2)cc1`, in that order: 25%, 54.6% (active), 51.3% (active) and -8.63%.
For the compound `COc1ccc(CNC(=O)c2sc(=O)n(Cc3ccc(-c4ccccc4)cc3)c2C)cc1OC`, the inhibition in test [1] was 26%; in test [2] it was 37.7%; in test [3], 42.5%; in test [4], 31.6% (active).
Take `O=C(CSc1nc2ccccc2c(=O)n1-c1ccc(F)cc1)Nc1ccc(N2CCOCC2)cc1`: the inhibition is 2.2% in test [1], 29.5% in test [2], 25.7% in test [3] and 6.2% in test [4].
As to `Cc1c(NC(=O)c2ccc([N+](=O)[O-])o2)cccc1-c1nc2ncccc2o1`, the inhibition in test [1] is 13.3%; in test [2], 66.2% (active); in test [3] it was 58.7% (active); in test [4], -13.2%.
